Compounds with a hit are over-represented: about 11% of the library has one in this group of screens.
3T3 cytotox: NIH 3T3 cell cytotoxicity; NIH 3T3 viability, CellTiter-Glo ATP luminescence, 48-72 h; Potency, µM (doses to about 96.7 µM), for inactives: at the highest dose activity change, negative = cytotoxicity, actives largely listed as inhibitors; actives 4.3% (n = 94,000); also: nearly all actives have a fitted effect of over 55% in size
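NIH 3T3 cells at 400 cells/well received 23 nL of compound by pintool and were incubated 48 or 72 h at 37 °C. Viability was read as ATP-coupled CellTiter-Glo luminescence.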
NPR1 antag: blocks ANP-stimulated signaling of human Npr1 receptor; Potency, µM (series often up to 46.3 µM), for inactives: at the top dose activity change, negative = inhibition, usual class: inhibitors; actives 1.6% (n = 76,000); P16066; HEK293 hNpr1 GloSensor cGMP, ANP-stimulated luminescence; calls by dose curve; also: nearly all actives have a fitted effect of over 60% in size
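HEK293 cells stably expressing human Npr1 and cGMP GloSensor pGS-40F, loaded 2 h with 2% GloSensor reagent, given compound 30 min at room temperature. Luminescence read before and 20 min after 0.1 nM hNppA.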
HEK293 tox: HEK 293 cell cytotoxicity; HEK 293 viability, ATP luminescence (CellTiter-Glo), 48-72 h; Potency, µM (series often up to 115 µM), for inactives: at the highest dose activity change, negative = cytotoxicity, actives largely listed as inhibitors; AID 1345083; actives 6.6% (n = 94,000); also: nearly all actives have a fitted effect of over 60% in size
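HEK 293 cells seeded at 250 cells/well were exposed to compound for 48 or 72 hr at 37 degree Celsius. Viability taken as ATP content by CellTiter-Glo luminescence.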
Luciferase inh: blocks purified firefly luciferase enzyme activity | AID 1347043 | Potency, µM (highest dose often 115 µM), hits mostly inhibitors | actives 2.5% (n = 76,000) | purified P. pyralis luciferase, luminescence, biochemical; also: nearly all actives have a fitted effect of over 65% in size
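Inhibitors were tested against purified firefly luciferase in a biochemical, low-substrate format (both substrates at 10uM) and luminescence measured with a CCD imager.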
The depositor's hits bear a star; i = inactive; ? = inconclusive; · = not tested or not shown; [ ] = remark or other dose. Unless noted, calls follow the shape of the dose curve; as a rule, active = well fitted curve in the direction sought with a large enough effect; inconclusive = small, poorly fitted or top-dose-only effect, or another doubt; inactive = no such curve, though single readings can be large; an effect the other way counts as inactive or inconclusive. % is scaled to controls: 0 for no effect and ±100 for the full control effect; potency is read from the fitted curve at half-maximal effect.

SMILES | 3T3 cytotox | NPR1 antag | HEK293 tox | Luciferase inh
O=C(c1cccc(O)c1)N1CCc2c(n(Cc3cccnc3)n(-c3ccccc3)c2=O)C1 | ? | 2%[70.6 µM] | i | i
CCOc1ccc(C(=O)N2CCCN(S(C)(=O)=O)c3ccccc32)cc1OCC | -16% | 0% | -16% | i
Cn1c(C(=O)N2CCc3c(n(Cc4cccnc4)n(-c4ccccc4)c3=O)C2)cc2ccccc21 | 28µM* | 3% | 1% | i
CCCNC(=O)c1cccc2c1CCN2S(=O)(=O)c1ccc(OC)cc1 | -22% | ? | ? | i
Cc1ccc([S+](=O)([O-])c2nnn3c2nc(NCc2ccncc2)c2ccccc23)cc1 | i | · | -10% | ·
O=C(Nc1ccc(Cl)cc1)N1CCN(CCCn2nc3n(c2=O)CCCC3)CC1 | -15% | · | -6% | ·
O=C(c1cc2cc(F)ccc2[nH]1)N1CCCC(CO)(Cc2cccc(Cl)c2)C1 (configuration not stated) | ? | -19% | 79µM* | ?
COc1ccc2c(C)c(C(=O)N(C)Cc3csc(C(C)C)n3)oc2c1 | ? | 1% | 45µM* | i
COc1cccc([S+](=O)([O-])N2CCCN(c3ccc4nnc(C)n4n3)CC2)c1 | -17% | · | -3% | ·
CCNC(=O)N1CCC(Cc2ccc(C(=O)Nc3cccc(F)c3)cc2)CC1 | ? | 11µM* | 40µM* | 25µM*
O=C(CC1CC1)N1CCC(Oc2cnc3c(ccn3-c3cncnc3)c2)CC1 | ? | -2%[70.6 µM] | ? | i
CCc1nc2c(c(-c3ccc(Cl)cc3)n1)CN(Cc1ccc(OC(F)(F)F)cc1)CC2 | 25µM* | -4% | ? | i
COc1cccc(-c2cc(C3CCN(C(=O)Nc4ccc(C)cc4C)CC3)[nH]n2)c1 | ? | -19% | 45µM* | i
COc1ccccc1-c1cccc(CN2CCC(N[S+](=O)([O-])c3ccccc3)CC2)c1 | 32µM* | · | 40µM* | ·
Clc1cccc(-c2ncc[nH]2)c1 | -10%[174 µM] | · | 3%[230 µM] | ·
Cc1ccc(NC(=O)Cn2ccn3nc(-c4ccccc4)c(CO)c3c2=O)c(C)c1 | ? | -11% | 45µM* | i
COc1cccc(CNC(=O)C2CCc3nnc(C4CC4)n32)c1 (configuration not stated) | -13%[138 µM] | · | -23%[172 µM] | ·
O=C(Cc1cccc(F)c1)NC1CCN(c2ccc(F)cc2)C1=O (configuration not stated) | -13% | -1% | -25% | i
CN1c2cc(C(=O)Nc3ccc(C(N)=O)cc3)ccc2C(=O)N2CCCCC21 (configuration not stated) | ? | 0% | -5% | i
CCc1ccc(CNC(=O)C2CCN(C(=O)c3nnn4c3COC(c3ccc(C)cc3)C4)CC2)cc1 (configuration not stated) | -12% | -13% | -16% | 40µM*
CC(=O)N1CCC(c2nnc3n2C(C(=O)NCCc2ccc(Cl)cc2)CC3)CC1 (configuration not stated) | -14%[138 µM] | · | -24%[172 µM] | ·
CC(C)CCN1CCOc2cc(C(=O)Nc3ccccc3)ccc2C1 | 11µM* | -21%[70.6 µM] | ? | i
COC(=O)CNC(=O)c1ccc2nnc(Cc3ccc(OC)cc3)n2c1 | -19% | · | 4% | ·
CCN1CCN(C(=O)c2ccc(-c3nnc4ccc(NC(=O)C5CCC5)cn34)cc2)CC1 | -5% | 3% | ? | ?
CC1Oc2ccc(NC(=O)c3ccc4c(c3)OCO4)cc2CN(Cc2ccccc2)C1=O (configuration not stated) | ? | ? | 20µM* | i
SMILES | 3T3 cytotox | NPR1 antag | HEK293 tox | Luciferase inh
CNC(=O)C1CCN(C(=O)c2ccc(-c3ccccc3OC)cc2)CC1 | -2% | · | i | ·
O=C(NC1CCCN(CCn2nc3n(c2=O)CCCC3)C1)c1cccnc1 (configuration not stated) | -17% | · | -10% | ·
O=C(NC1CCCCC1)C1CCN(C(=O)c2ncn3c2COC(c2ccc(Cl)cc2)C3)CC1 (configuration not stated) | 1% | -3% | -19% | ?
COc1cccc(N2C(=O)NC(=NC3CCCCC3)C23CCCN(Cc2ccsc2)C3)c1 (configuration not stated) | 40µM* | · | ? | ·
COc1ccc2c(c1)C(CNc1ccc(C)c([S+](=O)([O-])N3CCOCC3)c1)=CC(C)(C)CO2 | -33% | · | ? | ·
Cc1cc(C)cc(C(=O)NC2CCN(c3cc(-c4ccc(F)cc4)[nH]n3)C2)c1 (configuration not stated) | 45µM* | -11% | ? | i
COc1ccc(CN2Cc3cc(NC(=O)c4ccccc4)ccc3OC(C)C2=O)cc1 (configuration not stated) | -28% | -15% | ? | i
O=C1N(Cc2ccc(F)cc2)C[C@H]2CN(Cc3cnc4ccccc4c3)CCN12 | 71µM* | ? | ? | i
O=C1OCC2(CCN(Cc3c[nH]c4ccccc34)C2)N1Cc1ccccc1 (configuration not stated) | 89µM* | -22%[70.6 µM] | ? | i
COc1ccc(CN2CC3(Cc4ccccc4NC3=O)C2)cc1 | 3% | · | -15% | ·
Cc1ccsc1CN1CCC(Oc2ccccc2-c2nc(-c3ccncc3)no2)C1 (configuration not stated) | 32µM* | -23% | 25µM* | ?
Cc1cc(F)ccc1NC(=O)c1cc(-c2ccc[nH]2)n[nH]1 | -18% | 1% | ? | 40µM*
O=C(NCC(F)(F)F)c1cc(C2CC2)nc2c1c(C1CCCN1)nn2-c1ccccc1 (configuration not stated) | 22µM* | · | ? | ·
COc1ccc(OC)c(CN2CCCn3nc(C)c(-c4cnccc4C)c32)c1 | 89µM* | -16%[70.6 µM] | ? | i
O=C(NCCCN1CCOCC1)c1cccc2c1CCN2C(=O)Nc1ccc(F)cc1 | -10% | -13% | -29% | 25µM*
O=C(CC1=C2CCCCC2N(Cc2ccccc2)C1=O)N1CCc2ccccc2C1 (configuration not stated) | ? | 0% | 50µM* | i
COc1cccc(CN2CCCC(NC(=O)Nc3ccccc3OC)C2)c1 (configuration not stated) | -22% | 0% | -28% | i
COc1ccc(OC)c(CN2CCNc3cnc(OCc4cccnc4)cc3C2)c1 | ? | -11%[70.6 µM] | ? | i
Cc1nn(Cc2ccccc2)c(C)c1[C@@H]1C=C[C@@H](NC(=O)CCCC(=O)O)C1 | 3%[138 µM] | 3%[70.6 µM] | 1%[172 µM] | i
O=C(NCc1ccc(C(F)(F)F)cc1)C1CCCN(Cc2cccc(-c3cccs3)c2)C1 (configuration not stated) | 11µM* | · | ? | ·
COc1ccc(-c2cc(C(=O)NCc3c(C)cc(C)[nH]c3=O)c3c(c2)N(C(C)C)CCO3)cc1OC | 25µM* | 5% | ? | i
Cn1ncc2c(C(=O)NCc3ccc(C(F)(F)F)cc3)cc(-c3ccc(F)cc3)nc21 | 22µM* | · | ? | ·
O=C(N[C@@H]1CCC[C@@H]1C(=O)N1CCCCCC1)c1ccncc1 | -9% | -8% | -24% | i
Cc1nc(-c2ccccc2)n(Cc2ccccc2Cl)c(=O)c1CCO | 45µM* | -7% | ? | i
